Compounds without any hit were thinned out: in the full panel of roughly 83,000, 20% have a hit.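 For each line, cells grew in 96-well plates with the test compound present at a single concentration for 48 hours.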 Values without a mark were called inactive. Activity calls are given as the source filed them.

This assay deals with CAKI-1 renal. Nature of the assay: NCI-60 one-dose screen, 48 h (100 = growth as untreated, 0 = no growth, -100 = all killed). Particulars: 10 µM unless noted. As for the experimental part: Growth inhibition of the CAKI-1 human tumor cell line is measured as a screen for anti-cancer activity. Cells are grown in 96 well plates and exposed to the test compound for 48 hours. Compounds are tested at a single concentration, which is 10^-5 M for most compounds. The reported endpoint is percent growth (GI% or GIPRCNT), where numbers from 0 - 100% represent growth inhibition, and numbers from -100% - 0 represent cell death. For example, a value of 40 represents 60% growth inhibition. A value of 0 means no net growth occurred over the course of the experiment. A value of -40 indicates 40% of cells at the beginning of the experiment died by the end of the experiment. A value of -100 means all cells are dead at the end of the experiment.
NCI-60 Human Tumor Cell Lines Screen was performed using the standard one-dose NCI protocol, which is described in more detail at https://dtp.cancer.gov/discovery_development/nci-60/default.htm.
Compounds with GIPRCNT values below 10 were considered active. Activity score was based on GIPRCNT using the following formula: […]
Score is 0 for GIPRCNT values of 100 or above, 50 for GIPRCNT values of 0, and 100 for GIPRCNT values of -100.
As to `O=C1Nc2ccc3c(c2/C1=C\c1cc2c(cc1Br)OCO2)OCO3`, the growth was -25.7% (active). To `Cc1csc(NC(c2ccc(Br)cc2)c2c(C)nc3ccccn23)n1` (stereo not given) belongs 80.8%; to `CC1(c2ccc(Cl)cc2)OC(=O)CC(=O)O1`, 94.9%.

On to `COc1cc(-c2nn(-c3cccc(NC(=O)c4ccc(Cl)c(C(F)(F)F)c4)c3)cc2-c2ccncc2)ccc1Cl`, for which the growth is 61.1%.

Take `COc1cc2c(cc1O)CCN1C[C@@H](CC(C)C)[C@@H](O)C[C@@H]21`: the growth was 91.4%. To `COc1ccc2c(c1)C(c1cc(OC)c3c(c1)OCO3)C1=C(COC1=O)N2` (stereo not given) belongs 51.1%; to `C=C(C)[C@@H]1C[C@H](O)Cc2cc(F)ccc2N1`, 91.4%; to `CC(C)NCCCNC1=C(Cl)C(=O)c2ccccc2C1=O`, 66.7%. To `CC(C)C(C(=O)NCCN1CCOCC1)N1C(=O)/C(=C/c2ccc(Br)cc2)SC1=S` (stereo not given) belongs 97.9%; to `COC(=O)[C@]12CC[C@@H](C)[C@H](C)[C@@H]1C1=CC[C@@H]3[C@@]4(C)C(C=O)=C[C@@](C)(COC(=O)c5ccco5)[C@@H]4[C@H](O)C[C@@]3(C)[C@]1(C)CC2`, -6.76% (active); to `Cc1cc(C2=NNC(=O)Cc3cc4c(cc32)OCCO4)cc(C)c1N`, 40.4%. To `Nc1nnc(-c2ccc3ccccc3c2O)o1` belongs 96.8%. Take `CCOC(=O)c1ccc2c(c1)c1c(C)c3cccnc3c(C)c1n2C`: the growth was 30.9%.

As for `COc1ccc(-c2c(N)n[nH]c2-c2cc3c(c(OC)c2OC)OCO3)cc1`, the growth was 94.4%.

For `CCN(CC)CCCC(C)Nc1c2ccc(Cl)cc2nc2cc(OC)c(OC)cc12` (stereo not given), the growth is 9.87% (active). To `CCCCCCCC/C=C/CCCCCCCC1=NC(C)(C)CN1C(C)(C)CO` belongs 42.3%. To `COc1ccc(-n2c(-c3ccccc3)c(-c3ccccc3)c3c(SCC(=O)N/N=C/c4ccc(Cl)cc4)ncnc32)cc1` belongs 87.9%; to `OB(O)c1cccc(-c2nc3ccc4[nH]ncc4c3c3c2CCCC3)c1F`, -24.3% (active); to `Cc1cc(C2(c3cc(C)c(O)cc3C)OS(=O)(=O)c3ccccc32)c(C)cc1O`, 95.7%. To `COc1cccc(/C=C2\Oc3cc(OCCCN4CCCC4)ccc3C2=O)c1OC` belongs 93.1%; to `Cc1cc(N)n(S(=O)(=O)c2oc(-c3ccccc3)nc2C#N)n1`, -49.4% (active). `COc1ccc(-c2ccc(C)n2-c2ccc(-c3nc4ccccc4s3)cc2)cc1`: the growth was 76%.

Take `CN(C)CCCC(C#N)c1ccccc1` (stereo not given): the growth was 117%. To `COc1ccc(-c2nc3sccn3c2/C=C/C(=O)c2cc(F)cc(F)c2)cc1` belongs 57.1%; to `O=C1/C(=C/c2ccc(Cl)cc2)CN(C(=O)CCN2CCC(=NO)CC2)C/C1=C\c1ccc(Cl)cc1`, -73.9% (active). To `CCCCCCCCC(C)OC(=O)c1nn(C(C)=O)c2ccccc12` (stereo not given) belongs 91.1%; to `NC(=N\N=C/c1ccc(O)cc1)/C(N)=N\N=C/c1ccc(O)cc1`, 41.5%; to `CCN1CCN(CC(=O)N2c3cccc4cccc(c34)N(C(=O)CN3CCN(CC)CC3)C2c2cn(-c3ccccc3)nc2-c2cccc([N+](=O)[O-])c2)CC1`, -5.5% (active).

With `Cc1csc(NC(c2ccccc2)c2c(C)nc3ccccn23)n1` (stereo not given), the growth was 94.5%.

For the compound `COc1ccc(NC(=O)c2cc(OC)c(OC)c(OC)c2)cc1O`, the growth was 46.8%. To `C=C[C@@H]1C[C@@H]2Cc3ccccc3N1O2` belongs 97.8%. Consider `C=C(C)[C@@H]1CC[C@]2(C(=O)O)CC[C@]3(C)[C@H](CC[C@@H]4[C@@]5(C)C[C@@H](CC#Cc6ccc(C(F)(F)F)cc6)[C@H](O)C(C)(C)[C@@H]5CC[C@]43C)[C@@H]12`, for which the growth is 50%.

Take `CC1=NC2=CC=CC3=NC(C(Cl)(Cl)Cl)=NC(=N1)N23`: the growth is 61.3%.

As to `COc1cc(C2C3=C(COC3=O)Nc3cc4c(cc32)OCO4)cc2c1OCO2` (stereo not given), the growth is 44.1%. On to `COc1ccc(C(=O)N2NC(=O)/C(=C/c3ccc(F)cc3)N=C2c2ccccc2)cc1`, for which the growth was 86.1%. To `C=C[C@@H]1C[C@H](O)Cc2ccccc2N1` belongs 100%; to `c1coc(CNc2ccnc(Nc3ccc(OCCN4CCCCC4)cc3)n2)c1`, 92.3%. To `NC1=NN(O)C2=CC([N+](=O)[O-])C=CC2=N1` (stereo not given) belongs 93.8%; to `CCCCOc1ccc(/C=C2/SC(N3CCOCC3)=NC2=O)cc1OCC`, 84.8%. To `CCCC(=O)Oc1ccc(/C(=C(\C)c2ccccc2)c2ccc(OCCN(CC)CC)cc2)cc1` belongs 96.9%.

(Values after PubChem BioAssay (NCI).)
